Algae TAG accum = increases triacylglycerol in Chlamydomonas reinhardtii; 44,000 compounds, 0.84% hits; calls only at 10 µM (by protocol); Chlamydomonas reinhardtii TAG, Nile Red fluorescence, 72 h; AID 1159537; call rule not given here;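 note: hits raise Nile Red signal meaning more stored TAG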
* = called active by the depositor. This excerpt belongs to a sample that is enriched for hits.

How did O=[N+]([O-])c1ccc(N2CCN(Cc3ccsc3)CC2)cc1 do in these assays?
Algae TAG accum: inactive

Results for CN1CCN(CCCOc2ccc(OCc3ccccc3)cc2)CC1 ?
Algae TAG accum: inactive

How did Cc1ccc(OCC(O)CN(C)C2CCCCC2)cc1C (stereo not given) do in these assays?
Algae TAG accum: active

How did COc1ccc(CCNC(=O)c2ccc(N3CCOCC3)c([N+](=O)[O-])c2)cc1OC do in these assays?
Algae TAG accum: inactive

What do the screens show for `CS(=O)(=O)N(CC(=O)Nc1ccc(C(N)=O)cc1)c1ccccc1F`?
Algae TAG accum: inactive

How did COc1cc(CN2CCN(Cc3cccc([N+](=O)[O-])c3)CC2)cc(OC)c1OC do in these assays?
Algae TAG accum: inactive

How did O=C(Nc1ccccc1C(=O)NCc1cccnc1)c1ccc(F)cc1 do in these assays?
Algae TAG accum: inactive

How did CC(C)N(C(=O)Cc1cccs1)C(C)C do in these assays?
Algae TAG accum: inactive

How did OC(COCCC12CC3CC(CC(C3)C1)C2)CN1CCOCC1 (stereo not given) do in these assays?
Algae TAG accum: inactive

Results for O=C(Nc1nc2c(s1)CCCC2)c1cccc(Cl)c1 ?
Algae TAG accum: inactive

Results for COc1ccc(N2CCN(C(=O)c3cc([N+](=O)[O-])ccc3N3CCOCC3)CC2)cc1 ?
Algae TAG accum: inactive

Results for Cc1ccc(NC(=O)c2ccc(Cl)cc2)c(C)c1 ?
Algae TAG accum: inactive

Results for O=C(NCC1CCCO1)c1ccc(Cl)cc1 (stereo not given) ?
Algae TAG accum: inactive

How did COc1ccc(CSc2nnc(N)s2)cc1[N+](=O)[O-] do in these assays?
Algae TAG accum: inactive

Results for Cc1cccc(C(=O)Nc2sc(C)c(C)c2C(=O)O)c1 ?
Algae TAG accum: inactive

How did COc1cccc(OC)c1C(=O)Nc1ccc(C(=O)N2CCCCC2)cc1 do in these assays?
Algae TAG accum: inactive

How did COc1cc(OC)cc(C(=O)N2CCN(c3ccccn3)CC2)c1 do in these assays?
Algae TAG accum: inactive

What do the screens show for `CSc1nc2c(c(=O)[nH]c(=O)n2C)n1C(C)C`?
Algae TAG accum: inactive

How did Cc1ccc(OCCSc2nc3ccccc3c(=O)[nH]2)c(C(C)C)c1 do in these assays?
Algae TAG accum: inactive

What do the screens show for `COCCNc1ncnc2sc(C)c(C)c12`?
Algae TAG accum: inactive

What do the screens show for `Cc1cc(Cl)ccc1Nc1nc(-c2ccc([N+](=O)[O-])cc2)nc2ccccc12`?
Algae TAG accum: inactive

Results for O=C(Nc1cccc(Cl)c1)c1ccc(N2CCOCC2)c([N+](=O)[O-])c1 ?
Algae TAG accum: inactive

How did COc1cc(/C=C(\C#N)c2nn(-c3ccccc3)c(N)c2C#N)ccc1OCc1ccc(C)cc1 do in these assays?
Algae TAG accum: inactive

What do the screens show for `COc1ccccc1NC(=O)N1CCN(c2ccccn2)CC1`?
Algae TAG accum: active

Results for O=C1C2C3CCC(C3)C2C(=O)N1c1nccs1 (stereo not given) ?
Algae TAG accum: active

Results for NC(=O)c1cc([N+](=O)[O-])ccc1NC1CCCCC1 ?
Algae TAG accum: inactive

What do the screens show for `COc1ccc(-c2cc3ccccn3c2)c(OC)c1`?
Algae TAG accum: inactive

Results for COc1cc(C(=O)Nc2ccc(Br)cc2)c([N+](=O)[O-])cc1OC ?
Algae TAG accum: inactive

How did CCOc1cc(C(=O)Nc2c(CC)cccc2CC)cc(OCC)c1OCC do in these assays?
Algae TAG accum: inactive

What do the screens show for `O=C(c1ccc(F)cc1)N1CCN(CC2CC3C=CC2C3)CC1` (stereo not given)?
Algae TAG accum: inactive

What do the screens show for `Cc1c(C=O)c2ccccc2n1CC(=O)Nc1ccc(F)cc1`?
Algae TAG accum: inactive

What do the screens show for `O=C(CCN1C(=O)c2ccccc2C1=O)N1CCN(C/C=C/c2ccccc2)CC1`?
Algae TAG accum: inactive

What do the screens show for `CCn1c(SCC(=O)Nc2ccc(C)cc2)nnc1C1CC1`?
Algae TAG accum: inactive

Results for Cc1ccc(C)c(N2CCN(C3CCc4ccccc4C3)CC2)c1 (stereo not given) ?
Algae TAG accum: active

How did CCCCNc1cc(C)nc(N2CCOCC2)n1 do in these assays?
Algae TAG accum: active

What do the screens show for `COc1ccc(-c2csc(/C(C#N)=C\c3ccc(OC)c([N+](=O)[O-])c3)n2)cc1OC`?
Algae TAG accum: inactive

What do the screens show for `O=C1c2ccccc2C(=O)N1CN1CCN(Cc2ccc3c(c2)OCO3)CC1`?
Algae TAG accum: inactive

What do the screens show for `CC(C)NC(=O)C(=O)NCc1ccccc1Cl`?
Algae TAG accum: inactive

How did Cc1ccc(S(=O)(=O)N2CCC(N3CCCCC3)CC2)cc1 do in these assays?
Algae TAG accum: inactive

How did CC(O)c1nc2ccccc2n1Cc1ccccc1Cl (stereo not given) do in these assays?
Algae TAG accum: inactive

What do the screens show for `CCOc1ccccc1C(=O)Nc1cc(S(=O)(=O)N(CC)CC)ccc1OC`?
Algae TAG accum: inactive

What do the screens show for `Cc1cc(=O)[nH]c(SCCOc2ccccc2F)n1`?
Algae TAG accum: inactive

How did Cc1ccc(C(=O)Nc2nccs2)cc1Br do in these assays?
Algae TAG accum: inactive

How did O=[N+]([O-])c1ccccc1S(=O)(=O)N1CCN(CC2CC3C=CC2C3)CC1 (stereo not given) do in these assays?
Algae TAG accum: inactive

What do the screens show for `COc1ccc(OCCCC(=O)Nc2ccc(OC)c(OC)c2)cc1`?
Algae TAG accum: inactive

What do the screens show for `Cc1ccc(OCCN2CCCC2)cc1C`?
Algae TAG accum: inactive

Results for Cc1ccc(Cl)cc1NC(=O)C(Cc1ccccc1)N1C(=O)C2C3C=CC(C3)C2C1=O (stereo not given) ?
Algae TAG accum: inactive

Results for C=CCNC(=O)C(C)N(c1ccc(OCC)cc1)S(C)(=O)=O (stereo not given) ?
Algae TAG accum: active

Results for CC(C)c1ccc(N(CC(=O)Nc2ccccc2C(=O)N2CCCC2)S(C)(=O)=O)cc1 ?
Algae TAG accum: inactive

Results for Cc1sc2nc(SCc3ccc([N+](=O)[O-])cc3)[nH]c(=O)c2c1C ?
Algae TAG accum: inactive

How did COc1cc(Cl)c(C)cc1NC(=O)c1cc(OC)c(OC)c(OC)c1Br do in these assays?
Algae TAG accum: inactive

How did Cc1ccc(OCCCCN2CCCCC2)c(C)c1 do in these assays?
Algae TAG accum: active

How did COc1ccc(N2C(=O)CC(NCCc3ccc(Cl)cc3Cl)C2=O)cc1 (stereo not given) do in these assays?
Algae TAG accum: inactive

Results for Cc1cc([N+](=O)[O-])ccc1NC(=O)CCCc1ccccc1 ?
Algae TAG accum: inactive

Results for Cc1cccc(OCCCCN2CCCCC2)c1 ?
Algae TAG accum: inactive

Results for O=C(Nc1cccnc1)c1ccc(S(=O)(=O)c2ccc(Cl)cc2)cc1 ?
Algae TAG accum: active

What do the screens show for `CCS(=O)(=O)N1CCN(C2CCCCCCC2)CC1`?
Algae TAG accum: active

What do the screens show for `O=[N+]([O-])c1ccccc1CN1CCN(CC2CC3C=CC2C3)CC1` (stereo not given)?
Algae TAG accum: active

What do the screens show for `Cc1nnc(NC(=O)CC(c2ccccc2)c2ccccc2)s1`?
Algae TAG accum: inactive

What do the screens show for `Cc1cccc(OCC(=O)Nc2cccc3c2CCCC3)c1`?
Algae TAG accum: inactive

How did Cc1ccc(C(=O)Nc2ccc(I)cc2C)cc1C do in these assays?
Algae TAG accum: inactive

What do the screens show for `CC(CNC(=O)c1ccc(F)cc1)CN(C)C` (stereo not given)?
Algae TAG accum: inactive

What do the screens show for `c1ccc(OCCCN2CCOCC2)cc1`?
Algae TAG accum: inactive

How did Fc1ccccc1CSc1nnc(-c2ccncc2)n1-c1ccccc1 do in these assays?
Algae TAG accum: inactive

What do the screens show for `c1ccc(CN2CCN(C3CC4CCC3C4)CC2)cc1` (stereo not given)?
Algae TAG accum: active

Screening data: PubChem BioAssay, DiRusso Lab, Biochemistry Department, University of Nebraska
